Source: PubChem
Pol kappa inh-1: blocks human DNA polymerase kappa activity; Q9UBT6; purified Pol kappa, fluorescent DNA synthesis assay, 10 min; Potency, µM (doses to about 107 µM), most hits filed as inhibitors; 0.53% of 400,000 active; AID 588579
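Fluorescent qHTS in 1536-well format: enzyme (10 nM) and compound sat 15 min at room temperature before 50 nM substrate (final) was added. Signal taken at 0 and 10 min; no-enzyme buffer wells were negative controls.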
Pol eta inh-1: DNA polymerase eta (human) inhibition; Q9Y253; recombinant Pol eta, fluorescent DNA replication assay; Potency, µM (titrated, usually from 114 µM), most hits filed as inhibitors; 1.2% of 390,000 active
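Fluorescent replication assay: 50 nM final substrate added after a 15 min room-temperature compound preincubation with 10 nM enzyme. Signal taken at 0 min and again at 10 min.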
POLB inh: inhibitors of human DNA polymerase beta; P06746; Pol beta primer extension/strand displacement, fluorescence kinetic; Potency, µM (titrated, usually from 114 µM), hits mostly inhibitors; 1.3% of 340,000 active; AID 485314
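Pol beta (10 nM) and compounds were preincubated 15 min at room temperature, then 50 nM substrate (final) started primer extension/strand displacement. Reads were taken at 0 and 10 min; concentration-response data were fitted to a four-parameter Hill equation.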
POLI inh: inhibitors of human DNA polymerase iota; Q9UNA4; Pol iota fluorescent replication assay, 10 min; Potency, µM (doses to about 115 µM), hits mostly inhibitors; 1% of 390,000 active
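Pol iota at 10 nM preincubated 15 min with compounds at room temperature; reaction started with fluorescent substrate, 50 nM final. Fluorescence read kinetically at 0 and 10 min; buffer-only wells as negative control.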
WRN helicase inh: inhibitors of human WRN helicase; Q14191; WRN helicase unwinding, fluorescent forked duplex, kinetic; Potency, µM (top dose mostly 114 µM), most hits filed as inhibitors; 0.46% of 360,000 active; AID 651768; also: nearly all actives have a fitted effect of over 55% in size
Target sequence (Q14191 whole entry, looked up): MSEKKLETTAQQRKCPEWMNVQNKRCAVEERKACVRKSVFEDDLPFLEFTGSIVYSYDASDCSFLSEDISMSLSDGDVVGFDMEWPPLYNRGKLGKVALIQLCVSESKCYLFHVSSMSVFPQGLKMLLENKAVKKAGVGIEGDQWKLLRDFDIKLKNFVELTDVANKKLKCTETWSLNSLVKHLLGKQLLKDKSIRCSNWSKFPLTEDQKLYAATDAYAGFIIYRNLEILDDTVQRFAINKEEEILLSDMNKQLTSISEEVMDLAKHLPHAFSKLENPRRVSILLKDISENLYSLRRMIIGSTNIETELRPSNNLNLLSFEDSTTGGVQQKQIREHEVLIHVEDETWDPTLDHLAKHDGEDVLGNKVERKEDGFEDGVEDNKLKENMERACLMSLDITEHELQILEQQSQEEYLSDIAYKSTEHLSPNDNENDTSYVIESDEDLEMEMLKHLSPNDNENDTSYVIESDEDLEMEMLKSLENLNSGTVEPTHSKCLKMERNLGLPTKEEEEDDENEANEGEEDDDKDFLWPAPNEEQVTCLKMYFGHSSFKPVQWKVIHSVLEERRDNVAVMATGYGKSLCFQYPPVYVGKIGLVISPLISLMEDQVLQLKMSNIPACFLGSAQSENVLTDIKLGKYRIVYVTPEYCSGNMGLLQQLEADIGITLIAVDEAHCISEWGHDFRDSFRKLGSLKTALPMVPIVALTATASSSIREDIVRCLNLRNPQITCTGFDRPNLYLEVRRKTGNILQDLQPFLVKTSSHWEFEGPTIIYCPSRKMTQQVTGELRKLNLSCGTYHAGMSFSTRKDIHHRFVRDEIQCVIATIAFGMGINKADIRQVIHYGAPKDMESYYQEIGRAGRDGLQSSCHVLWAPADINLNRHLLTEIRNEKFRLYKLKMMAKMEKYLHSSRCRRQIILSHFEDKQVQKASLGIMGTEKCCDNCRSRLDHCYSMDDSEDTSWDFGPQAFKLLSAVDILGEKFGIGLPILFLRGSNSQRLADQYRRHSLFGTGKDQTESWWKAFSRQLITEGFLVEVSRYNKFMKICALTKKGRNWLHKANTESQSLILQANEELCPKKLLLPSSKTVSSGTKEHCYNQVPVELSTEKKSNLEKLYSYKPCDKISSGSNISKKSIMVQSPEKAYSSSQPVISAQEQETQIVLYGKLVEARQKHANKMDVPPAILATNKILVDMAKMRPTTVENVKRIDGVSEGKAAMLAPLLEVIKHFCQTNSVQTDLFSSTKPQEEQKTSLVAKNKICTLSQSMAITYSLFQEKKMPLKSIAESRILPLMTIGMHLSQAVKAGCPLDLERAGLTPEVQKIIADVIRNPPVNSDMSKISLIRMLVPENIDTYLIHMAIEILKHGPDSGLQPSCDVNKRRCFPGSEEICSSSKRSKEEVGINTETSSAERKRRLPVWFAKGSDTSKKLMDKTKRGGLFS
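Kinetic red-fluorescence monitoring (525/598 nm) tracks WRN helicase activity after 100 nM fluorophore-quencher forked duplex and 2 mM ATP are added to 20 nM enzyme pretreated 15 min at room temperature with compound.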
Pol kappa inh-2: Pol kappa (human) inhibition, cherry-pick confirmation. purified Pol-kappa, fluorescent strand-displacement substrate. 76% of 920 active. AID 720501. Potency, µM, hits mostly inhibitors. shares compounds with Pol eta inh-1
Pol eta inh-2: confirmation of human DNA polymerase eta inhibitors; AID 720502; Potency, µM, actives largely listed as inhibitors; 64% of 2,600 active; Pol eta primer extension, TAMRA/BHQ fluorescence, 10 min; shares compounds with Pol eta inh-1
Each line names hits and unclear results; the compound was inactive in the other large screens (follow-up assays come after a bar, where shown). Rows were chosen to be rich in hits. Some 2.3% of all compounds tested hit in one or more screens of this group. Calls follow the shape of the dose curve; as a rule, active = well fitted curve in the direction sought with a large enough effect; inconclusive = small, poorly fitted or top-dose-only effect, or another doubt; inactive = no such curve, though single readings can be large; an effect the other way counts as inactive or inconclusive.

O=C(C[n+]1ccncc1)c1ccc2ccccc2c1	none (no result: Pol eta inh-1, POLB inh, WRN helicase inh)
CN(C(=O)c1ccc2c(c1)N(Cc1ccccc1F)C(=O)c1ccccc1S2(=O)=O)C1CCCCC1	none (no result: WRN helicase inh)
O=C(O)c1cc(N/N=C2/CC(c3ccccc3)Oc3ccccc32)ccc1Cl (centres undefined)	Pol kappa inh-1 inconclusive, Pol eta inh-1 20µM, POLB inh 40µM, POLI inh inconclusive, WRN helicase inh inconclusive | Pol eta inh-2 60
Cc1c(C#N)c(O)[nH]c(=O)c1N=Nc1ccc(S(N)(=O)=O)cc1	Pol eta inh-1 25µM, POLI inh inconclusive, WRN helicase inh inconclusive | Pol kappa inh-2 inconclusive | Pol eta inh-2 85
O=C1Nc2ccccc2Oc2cc(Oc3ccccc3)ccc21	Pol kappa inh-1 inconclusive, POLI inh 79µM (no result: Pol eta inh-1, WRN helicase inh) | Pol eta inh-2 inconclusive
CC(C)(C)n1ncc2c(=O)n(Cc3cccc(-c4cccs4)c3)cnc21	none (no result: Pol eta inh-1, POLB inh, WRN helicase inh)
Cc1cc(C)c(NC(=O)Cn2nnc(-c3nc(-c4ccncc4)no3)c2N)c(C)c1	none (no result: Pol eta inh-1, WRN helicase inh)
COc1ccc(NCc2cc3ccc(OC)cc3n(CC(=O)Nc3cccc(OC)c3)c2=O)cc1	none (no result: WRN helicase inh)
O=C(OCc1nnc(-c2ccccc2)o1)c1ccc([N+](=O)[O-])o1	POLI inh inconclusive (no result: POLB inh)
NS(=O)(=O)c1ccc(NC(=O)CSc2nnc(NC3CC3)s2)cc1	Pol kappa inh-1 inconclusive, Pol eta inh-1 20µM, POLI inh 40µM, WRN helicase inh inconclusive (no result: POLB inh) | Pol eta inh-2 67
CCOCC(=O)Nc1cccc(-c2nc3cccnc3s2)c1C	none
Cc1ccc2nc(N)[nH]c(=O)c2c1Sc1ccncc1	none (no result: Pol eta inh-1, POLB inh, POLI inh, WRN helicase inh)
COc1ccc(OC)c(/C=C2\S/C(=N/NC(=O)c3ccc4ccccc4c3)NC2=O)c1	Pol eta inh-1 20µM, WRN helicase inh inconclusive | Pol kappa inh-2 inconclusive
CN(C[C@@H](CC1CCCCC1)N(C[C@H](Cc1ccccc1)N(CCc1ccccc1)N=O)N=O)N=O	none
CC(=O)[O][Al][O]C(C)=O	none (no result: Pol eta inh-1, POLB inh, POLI inh, WRN helicase inh)
CCCOc1cc2c(C#N)c(N3CCCC3)nc(N)c2c(N)n1	Pol eta inh-1 45µM, POLI inh inconclusive (no result: POLB inh) | Pol eta inh-2 inconclusive
NC(=S)NN=Cc1nccc2ccccc12	none (no result: POLB inh)
CSc1cccc(NC(=O)Cn2nc(C)c3sc4ccccc4c3c2=O)c1	none (no result: WRN helicase inh)
CC1(C)S[C@@H]2[C@H](NC(=O)[C@H](N)c3ccc(O)cc3)C(=O)N2[C@H]1C(=O)O	Pol kappa inh-1 50µM, Pol eta inh-1 inconclusive, POLI inh inconclusive (no result: WRN helicase inh) | Pol eta inh-2 38
CC(C)c1ccc(NS(=O)(=O)c2ccc3[nH]cc(C(=O)NCC4CCCO4)c(=O)c3c2)cc1 (centres undefined)	Pol eta inh-1 89µM, POLB inh 32µM, POLI inh 79µM (no result: WRN helicase inh) | Pol kappa inh-2 38 | Pol eta inh-2 inconclusive
c1ccc(CN2CCN(CCCNc3ccc4nnc(-c5ccccc5)n4n3)CC2)cc1	Pol kappa inh-1 inconclusive, POLI inh inconclusive
CSc1nsc(/C=C/Nc2ccc(F)cc2)c1C#N	POLI inh inconclusive
COc1ccc(OC)c(Nc2nnc(C)c(=O)[nH]2)c1	none
CCCCCCCCCOC(=O)CNc1nc(C#N)nc(NCC(=O)OCCCCCCCCC)n1	none (no result: Pol eta inh-1, POLB inh, WRN helicase inh)
Cn1nnnc1SCC1=C(C(=O)O)N2C(=O)C(NC(=O)C3CC3c3ccccc3)C2SC1 (centres undefined)	Pol kappa inh-1 inconclusive, Pol eta inh-1 14µM, POLB inh 32µM, POLI inh 14µM, WRN helicase inh inconclusive | Pol kappa inh-2 67 | Pol eta inh-2 48
CCNc1nc(NCC)n2c(SCC(=O)Nc3ccc(F)cc3)nnc2n1	Pol kappa inh-1 inconclusive, Pol eta inh-1 14µM, POLI inh 20µM, WRN helicase inh inconclusive (no result: POLB inh) | Pol kappa inh-2 60 | Pol eta inh-2 67
O=[N+]([O-])c1ccc(Cl)c(S(=O)(=O)/N=C(/Sc2ccc(Br)cc2)c2ccccc2)c1	none (no result: Pol eta inh-1, POLB inh, WRN helicase inh)
CC(C)c1ccc(NS(=O)(=O)c2ccc3[nH]cc(C(=O)NC4CCCCC4)c(=O)c3c2)cc1	Pol kappa inh-1 inconclusive, Pol eta inh-1 35µM, POLB inh 25µM, POLI inh inconclusive (no result: WRN helicase inh) | Pol kappa inh-2 19 | Pol eta inh-2 76
CC(=O)NC(=S)Nc1sc2c(c1C#N)CCCCC2	none
N#C/C(=C\c1cccnc1)C(=O)Nc1ccccc1[N+](=O)[O-]	Pol eta inh-1 32µM | Pol kappa inh-2 inconclusive | Pol eta inh-2 76
Cc1ccc(S(=O)(=O)c2nc(-c3ccco3)oc2SCC(=O)c2ccc(Cl)cc2)cc1	POLI inh inconclusive (no result: WRN helicase inh)
c1csc(-c2nc(N3CCN(Cc4ccc5c(c4)OCCO5)CC3)c3ccccc3n2)c1	none (no result: Pol eta inh-1, POLB inh, WRN helicase inh)
COc1cc(/C=N/n2c(=S)[nH]nc(C)c2=O)cc([N+](=O)[O-])c1O	none
NC(=O)C(CC(=O)O)NC(=O)[C@@H]1CCOc2c(I)cc([N+](=O)[O-])cc2C(=O)N[C@@H](CCC(=O)O)C(=O)N[C@@H](CO)C(=O)N1 (some centres undefined)	Pol kappa inh-1 inconclusive, Pol eta inh-1 inconclusive, POLI inh inconclusive
CC(C(=O)NC1C(=O)N2C(C(=O)O)=C(CSc3nnnn3C)CSC12)n1cc(Br)cn1 (centres undefined)	Pol kappa inh-1 inconclusive, Pol eta inh-1 32µM, POLB inh 18µM, POLI inh inconclusive | Pol eta inh-2 inconclusive
Cc1ccc(CNC(=O)[C@]2(C(F)(F)F)C[C@H](CCc3ccccc3)CCCO2)o1	none (no result: Pol eta inh-1, POLB inh, WRN helicase inh)
Cc1ccc(C2(COC(=O)C(C)C)CO2)c(OC(=O)C(C)C)c1 (centres undefined)	none
COCCCn1c(=O)/c(=C\c2ccccc2OC(C)C)s/c1=C(/C#N)C(=O)Nc1ccc(C(=O)O)cc1	Pol eta inh-1 inconclusive, POLI inh inconclusive, WRN helicase inh inconclusive | Pol eta inh-2 43
COc1ccc(C(=O)Nc2cccc(-c3nc4cccnc4s3)c2C)c(OC)c1	Pol kappa inh-1 inconclusive, POLI inh 79µM (no result: WRN helicase inh) | Pol kappa inh-2 47
Cn1cnc([N+](=O)[O-])c1SCC(O)CN1CCCCC1 (centres undefined)	none
